Measurements: the supplement of paper PMC7411054

Legend:
Experiment in all cases: phenotypically active (imaging signature differs from DMSO and reproducible) at any of 0.3-9 uM (binary (1 = active, 0 = inactive)); higher = active
Conditions in all cases: treatment time: 24 h
A549-ACTB-RAB5A = test system: A549-ACTB-RAB5A
Summary of the method: (§1)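 Phenotypic activity depended on meeting both a deviation and a reproducibility criterion. The fifteen gene-edited A549, HepG2 and WPMY1 reporter lines were treated at 0.3, 1, 3 or 9 µM for 24 h, four wells each, then imaged live with features normalised to solvent control wells. Deviation required ≥3 of 4 wells past the 95th percentile of control Euclidean distances, and reproducibility a median replicate Pearson correlation above the 95th percentile of non-replicates.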

A549-CANX-COX4 = test system: A549-CANX-COX4
Summary of the method: as §1

A549-GM130-SQSTM1 = test system: A549-GM130-SQSTM1
Summary of the method: as §1

A549-TP53BP1-CLTA = test system: A549-TP53BP1-CLTA
Summary of the method: as §1

A549-TUBA1B-RELA = test system: A549-TUBA1B-RELA
Summary of the method: as §1

HepG2-ACTB-RAB5A = test system: HepG2-ACTB-RAB5A
Summary of the method: as §1

HepG2-CANX-COX4 = test system: HepG2-CANX-COX4
Summary of the method: as §1

HepG2-GM130-SQSTM1 = test system: HepG2-GM130-SQSTM1
Summary of the method: as §1

HepG2-TP53BP1-CLTA = test system: HepG2-TP53BP1-CLTA
Summary of the method: as §1

HepG2-TUBA1B-RELA = test system: HepG2-TUBA1B-RELA
Summary of the method: as §1

WPMY1-ACTB-RAB5A = test system: WPMY1-ACTB-RAB5A
Summary of the method: as §1

WPMY1-CANX-COX4 = test system: WPMY1-CANX-COX4
Summary of the method: as §1

WPMY1-GM130-SQSTM1 = test system: WPMY1-GM130-SQSTM1
Summary of the method: as §1

WPMY1-TP53BP1-CLTA = test system: WPMY1-TP53BP1-CLTA
Summary of the method: as §1

WPMY1-TUBA1B-RELA = test system: WPMY1-TUBA1B-RELA
Summary of the method: as §1

Measured: phenotypically active

C=C1C[C@@]23CCC4[C@@](C)(CCC[C@@]4(C)C(=O)O[C@@H]4O[C@H](CO)C(O)[C@H](O)C4O)C2CC[C@@]1(O[C@H]1O[C@H](CO)C(O)[C@H](O)[C@H]1O[C@@H]1O[C@H](CO)[C@@H](O)[C@H](O)[C@H]1O)C3 (stereo not given in full) [Stevioside]
inactive: A549-ACTB-RAB5A 0 | A549-CANX-COX4 0 | A549-GM130-SQSTM1 0 | A549-TP53BP1-CLTA 0 | A549-TUBA1B-RELA 0 | HepG2-ACTB-RAB5A 0 | HepG2-CANX-COX4 0 | HepG2-GM130-SQSTM1 0 | HepG2-TP53BP1-CLTA 0 | HepG2-TUBA1B-RELA 0 | WPMY1-ACTB-RAB5A 0 | WPMY1-CANX-COX4 0 | WPMY1-GM130-SQSTM1 0 | WPMY1-TP53BP1-CLTA 0 | WPMY1-TUBA1B-RELA 0

C/C=C1/[C@H]2C=C(C)C[C@]1(N)c1ccc(=O)[nH]c1C2 [Huperzine A]
inactive: A549-ACTB-RAB5A 0 | A549-CANX-COX4 0 | A549-GM130-SQSTM1 0 | A549-TP53BP1-CLTA 0 | A549-TUBA1B-RELA 0 | HepG2-ACTB-RAB5A 0 | HepG2-CANX-COX4 0 | HepG2-GM130-SQSTM1 0 | HepG2-TP53BP1-CLTA 0 | HepG2-TUBA1B-RELA 0 | WPMY1-ACTB-RAB5A 0 | WPMY1-CANX-COX4 0 | WPMY1-GM130-SQSTM1 0 | WPMY1-TP53BP1-CLTA 0 | WPMY1-TUBA1B-RELA 0

C[C@]12CC[C@@H]3c4ccc(OS(=O)(=O)O)cc4CC[C@H]3[C@@H]1CCC2=O [estrone sulfuric acid]
inactive: A549-ACTB-RAB5A 0 | A549-CANX-COX4 0 | A549-GM130-SQSTM1 0 | A549-TP53BP1-CLTA 0 | A549-TUBA1B-RELA 0 | HepG2-ACTB-RAB5A 0 | HepG2-CANX-COX4 0 | HepG2-GM130-SQSTM1 0 | HepG2-TP53BP1-CLTA 0 | HepG2-TUBA1B-RELA 0 | WPMY1-ACTB-RAB5A 0 | WPMY1-CANX-COX4 0 | WPMY1-GM130-SQSTM1 0 | WPMY1-TP53BP1-CLTA 0 | WPMY1-TUBA1B-RELA 0

CCN[C@H]1C[C@H](C)S(=O)(=O)c2sc(S(N)(=O)=O)cc21 [dorzolamide]
inactive: A549-ACTB-RAB5A 0 | A549-CANX-COX4 0 | A549-GM130-SQSTM1 0 | A549-TP53BP1-CLTA 0 | A549-TUBA1B-RELA 0 | HepG2-ACTB-RAB5A 0 | HepG2-CANX-COX4 0 | HepG2-GM130-SQSTM1 0 | HepG2-TP53BP1-CLTA 0 | HepG2-TUBA1B-RELA 0 | WPMY1-ACTB-RAB5A 0 | WPMY1-CANX-COX4 0 | WPMY1-GM130-SQSTM1 0 | WPMY1-TP53BP1-CLTA 0 | WPMY1-TUBA1B-RELA 0

O=C(NC(CO)C(O)c1ccc([N+](=O)[O-])cc1)C(Cl)Cl (stereo not given) [Chloramphenicol]
inactive: A549-ACTB-RAB5A 0 | A549-CANX-COX4 0 | A549-GM130-SQSTM1 0 | A549-TP53BP1-CLTA 0 | A549-TUBA1B-RELA 0 | HepG2-ACTB-RAB5A 0 | HepG2-CANX-COX4 0 | HepG2-GM130-SQSTM1 0 | HepG2-TP53BP1-CLTA 0 | HepG2-TUBA1B-RELA 0 | WPMY1-ACTB-RAB5A 0 | WPMY1-CANX-COX4 0 | WPMY1-GM130-SQSTM1 0 | WPMY1-TP53BP1-CLTA 0 | WPMY1-TUBA1B-RELA 0

COc1cc2c(cc1OC)CC(=O)N(CCCN(C)C[C@H]1Cc3cc(OC)c(OC)cc31)CC2 [ivabridine]
inactive: A549-ACTB-RAB5A 0 | A549-CANX-COX4 0 | A549-GM130-SQSTM1 0 | A549-TP53BP1-CLTA 0 | A549-TUBA1B-RELA 0 | HepG2-ACTB-RAB5A 0 | HepG2-CANX-COX4 0 | HepG2-GM130-SQSTM1 0 | HepG2-TP53BP1-CLTA 0 | HepG2-TUBA1B-RELA 0 | WPMY1-ACTB-RAB5A 0 | WPMY1-CANX-COX4 0 | WPMY1-GM130-SQSTM1 0 | WPMY1-TP53BP1-CLTA 0 | WPMY1-TUBA1B-RELA 0

O=[N+]([O-])c1c(Nc2cc(F)cc(Cl)c2)ccc2nonc12
inactive: A549-ACTB-RAB5A 0 | A549-CANX-COX4 0 | A549-GM130-SQSTM1 0 | A549-TP53BP1-CLTA 0 | A549-TUBA1B-RELA 0 | HepG2-ACTB-RAB5A 0 | HepG2-CANX-COX4 0 | HepG2-GM130-SQSTM1 0 | HepG2-TP53BP1-CLTA 0 | HepG2-TUBA1B-RELA 0 | WPMY1-ACTB-RAB5A 0 | WPMY1-CANX-COX4 0 | WPMY1-GM130-SQSTM1 0 | WPMY1-TP53BP1-CLTA 0 | WPMY1-TUBA1B-RELA 0

C[C@@H]1O[C@@H](O[C@H]2[C@H](Oc3cc(O)c4c(c3)O[C@H](c3ccc(O)cc3)CC4=O)O[C@H](CO)[C@@H](O)[C@@H]2O)[C@H](O)[C@H](O)[C@H]1O [Naringin hydrate]
inactive: A549-ACTB-RAB5A 0 | A549-CANX-COX4 0 | A549-GM130-SQSTM1 0 | A549-TP53BP1-CLTA 0 | A549-TUBA1B-RELA 0 | HepG2-ACTB-RAB5A 0 | HepG2-CANX-COX4 0 | HepG2-GM130-SQSTM1 0 | HepG2-TP53BP1-CLTA 0 | HepG2-TUBA1B-RELA 0 | WPMY1-ACTB-RAB5A 0 | WPMY1-CANX-COX4 0 | WPMY1-GM130-SQSTM1 0 | WPMY1-TP53BP1-CLTA 0 | WPMY1-TUBA1B-RELA 0

CN(C)CCc1c[nH]c2ccc(C[C@H]3COC(=O)N3)cc12 [zolmitriptan]
inactive: A549-ACTB-RAB5A 0 | A549-CANX-COX4 0 | A549-GM130-SQSTM1 0 | A549-TP53BP1-CLTA 0 | A549-TUBA1B-RELA 0 | HepG2-ACTB-RAB5A 0 | HepG2-CANX-COX4 0 | HepG2-GM130-SQSTM1 0 | HepG2-TP53BP1-CLTA 0 | HepG2-TUBA1B-RELA 0 | WPMY1-ACTB-RAB5A 0 | WPMY1-CANX-COX4 0 | WPMY1-GM130-SQSTM1 0 | WPMY1-TP53BP1-CLTA 0 | WPMY1-TUBA1B-RELA 0

C[N+](C)(C)CCOC(N)=O [Carbamoylcholine chloride]
inactive: A549-ACTB-RAB5A 0 | A549-CANX-COX4 0 | A549-GM130-SQSTM1 0 | A549-TP53BP1-CLTA 0 | A549-TUBA1B-RELA 0 | HepG2-ACTB-RAB5A 0 | HepG2-CANX-COX4 0 | HepG2-GM130-SQSTM1 0 | HepG2-TP53BP1-CLTA 0 | HepG2-TUBA1B-RELA 0 | WPMY1-ACTB-RAB5A 0 | WPMY1-CANX-COX4 0 | WPMY1-GM130-SQSTM1 0 | WPMY1-TP53BP1-CLTA 0 | WPMY1-TUBA1B-RELA 0

Cc1cccc(Nc2cc(Cl)nc(SCC(=O)O)n2)c1C
inactive: A549-ACTB-RAB5A 0 | A549-CANX-COX4 0 | A549-GM130-SQSTM1 0 | A549-TP53BP1-CLTA 0 | A549-TUBA1B-RELA 0 | HepG2-ACTB-RAB5A 0 | HepG2-CANX-COX4 0 | HepG2-GM130-SQSTM1 0 | HepG2-TP53BP1-CLTA 0 | HepG2-TUBA1B-RELA 0 | WPMY1-ACTB-RAB5A 0 | WPMY1-CANX-COX4 0 | WPMY1-GM130-SQSTM1 0 | WPMY1-TP53BP1-CLTA 0 | WPMY1-TUBA1B-RELA 0

CC(C[N+](C)(C)C)OC(N)=O (stereo not given) [bethanechol]
inactive: A549-ACTB-RAB5A 0 | A549-CANX-COX4 0 | A549-GM130-SQSTM1 0 | A549-TP53BP1-CLTA 0 | A549-TUBA1B-RELA 0 | HepG2-ACTB-RAB5A 0 | HepG2-CANX-COX4 0 | HepG2-GM130-SQSTM1 0 | HepG2-TP53BP1-CLTA 0 | HepG2-TUBA1B-RELA 0 | WPMY1-ACTB-RAB5A 0 | WPMY1-CANX-COX4 0 | WPMY1-GM130-SQSTM1 0 | WPMY1-TP53BP1-CLTA 0 | WPMY1-TUBA1B-RELA 0
